Assay results reported in PubChem BioAssay AID624330 (Southern Research Specialized Biocontainment Screening …, 2012).
Screen size: about 340,000 compounds; about 2,100 (0.62%) were called active.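 The calls were made as follows: active = first-screen hits whose inhibition reached a set limit at any dose in the follow-up dose series; inconclusive = inhibition above the set first-screen limit but never retested; inactive = the rest.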 A selection follows. Results with a measured potency or affinity are listed apart.

target: Rac GTPase-activating protein 1 (Homo sapiens) (UniProt Q9H0H5); assay: MgcRacGAP GTPase-activating activity inhibitors, confirmation, biochemical, ADP Hunter fluorescence, primary and confirmatory (AID 624330); settings: MgcRacGAP-stimulated Rac1 GTP hydrolysis, at 30 µM, active compounds read high, GST-tagged Rac1 F28L mutant substrate;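 also: fluorescence reports GDP produced by GAP-driven GTP hydrolysis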
Sequence (Q9H0H5 whole entry, looked up): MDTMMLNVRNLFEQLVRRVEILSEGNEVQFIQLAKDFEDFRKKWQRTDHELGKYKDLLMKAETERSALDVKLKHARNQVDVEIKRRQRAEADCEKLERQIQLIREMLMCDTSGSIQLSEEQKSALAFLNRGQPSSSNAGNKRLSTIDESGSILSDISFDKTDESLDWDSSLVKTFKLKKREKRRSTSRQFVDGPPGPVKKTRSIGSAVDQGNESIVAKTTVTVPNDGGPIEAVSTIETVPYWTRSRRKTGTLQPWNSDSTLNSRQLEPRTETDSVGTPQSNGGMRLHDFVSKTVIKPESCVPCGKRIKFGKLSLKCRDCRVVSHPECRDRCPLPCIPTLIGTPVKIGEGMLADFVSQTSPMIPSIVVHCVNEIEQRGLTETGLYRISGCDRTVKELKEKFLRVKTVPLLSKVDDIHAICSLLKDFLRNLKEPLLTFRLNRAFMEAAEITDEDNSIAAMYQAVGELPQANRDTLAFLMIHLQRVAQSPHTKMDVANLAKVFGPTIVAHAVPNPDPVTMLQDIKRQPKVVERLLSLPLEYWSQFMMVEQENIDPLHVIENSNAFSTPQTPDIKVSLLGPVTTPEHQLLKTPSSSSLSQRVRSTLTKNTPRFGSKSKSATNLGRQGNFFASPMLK

inhibition, inactive:
COc1cccc(C(=O)NCC(c2ccco2)N2CCc3ccccc3C2)c1 (stereo not drawn) 7.73%, Cc1cccc(N2C(S)=C(C#N)C(=O)NC2c2ccco2)c1 (stereo not drawn) 48.2%, Cc1ccccc1N1C(S)=C(C#N)C(=O)NC1c1cccs1 (stereo not drawn) 39%, N#CC1=C(S)N(c2ccc(F)cc2)C(c2cccs2)NC1=O (stereo not drawn) 38.9%, N#CC1=C(S)N(c2ccccc2)C(c2cccs2)NC1=O (stereo not drawn) 53%, COC(=O)c1nnc(-c2ccccc2)nc1OC 4.64%, CCN(CC(=O)Nc1ccccc1C(F)(F)F)C(=O)c1cc(-c2cccs2)nn1-c1ccccc1 1.06%, CCC(=O)OCc1cc(=O)oc2ccc3ccccc3c12 9.78%, O=C(c1cncc(Br)c1)N1CCN(S(=O)(=O)c2ccc3ccccc3c2)CC1 2.91%, Nc1nccnc1C(=O)OCC(=O)NC1CCCc2ccccc21 (stereo not drawn) 2.06%, CCN1CCN(c2sc(S(=O)(=O)CC)nc2S(=O)(=O)c2ccc(Cl)cc2)CC1 13.7%, Cc1ccc(C2=N/C(=C\c3cccs3)C(=O)N2Nc2ccccc2)cc1 4.5%, Cc1nccn1CCOc1ccc(Cl)cc1 19.6%, COc1ccc(OCC(O)Cn2ccnc2C)cc1 (stereo not drawn) -5.32%, C/C(=N\Nc1nc2ccccc2s1)c1cccs1 15.9%, C/C(=N\Nc1nc2ccccc2[nH]1)c1ccc2c(c1)OCO2 29.4%, O=C(Nc1nc2ccccc2[nH]1)c1cccs1 5.07%, C/C(=N\Nc1nc2ccccc2[nH]1)c1ccc2c(c1)OCCO2 14.6%, C/C(=N\Nc1nc2ccccc2[nH]1)c1ccc([N+](=O)[O-])cc1 9.3%, C/C(=N\Nc1nc2ccccc2[nH]1)c1ccccn1 16.1%, COc1ccc(CN2C(=O)c3cccnc3C2=O)cc1S(=O)(=O)N1CCCCC1 5.59%, CCN1CCN(c2ccc(NC(=O)c3ccccc3F)cc2Cl)CC1 10.3%, O=C(CSc1nc(=O)n2ccccc2n1)N1CCC(Cc2ccccc2)CC1 2.37%, CC(C)Nc1nc(NC2CCCC2)nc(N2CCOCC2)n1 -6.17%, Cc1cccc(NS(=O)(=O)c2cccc(C(=O)N3CCCCCCC3)c2)c1 7.59%, CCOC(=O)C1=C(C)NC(C)=C(C(=O)OCC)C1C(=O)O -2.63%, CN(C)c1ccc(/C=C/c2ccc3ccccc3n2)cc1 10.9%, O=c1[nH]c2ccccc2nc1/C=C/c1ccc(F)cc1 2.77%, Oc1ccc(/C=C/c2ccnc3ccccc23)cc1 20.5%, C(=C\c1ccc2ccccc2n1)/c1ccccc1 -0.19%, O=C(Nc1cccc(S(=O)(=O)NC2=NCCCCC2)c1)c1cc(-c2ccc(Cl)cc2)nc2ccccc12 9.39%, Cc1ccc(-c2nnc(SCC(=O)Nc3nc4c(s3)CCCC4)n2C)cc1 10.7%, Cc1ccc(NC(=O)CCC(=O)N/N=C/c2ccccc2O)cc1 -6.53%, COc1ccc(O)c(/C=N/NC(=O)CCC(=O)Nc2ccc(C)cc2)c1 5.47%, Cc1cccc(NC(=O)CCC(=O)N/N=C/c2cc([N+](=O)[O-])ccc2O)c1 5.13%, COc1ccc(O)c(/C=N/NC(=O)CCC(=O)Nc2cccc(C)c2)c1 6.29%, COc1ccc(N2CCN(C(=O)COC(=O)Cc3ccc(F)cc3)CC2)cc1 17.9%, C[C@@H]1CN([C@H](C)CO)C(=O)CCCn2nncc2CO[C@H]1CN(C)Cc1ccc(O)cc1 7.18%, O=C(c1cc(-c2ccco2)on1)N1CCOCC1 2.62%, Cn1c(SCC(=O)N2CCOCC2)nnc1-c1ccco1 -0.83%, Cc1cccc(N2C(=O)C(O)=C(C(=O)c3cccs3)C2c2ccc(F)cc2)n1 (stereo not drawn) 11.6%, CC1CCN(CC(=O)Nc2cc(C(F)(F)F)ccc2Cl)CC1 6.71%, O=C(CC(=O)c1ccccc1)Nc1cc(C(F)(F)F)ccc1Cl -0.8%, COc1ccc(OC)c(NC(=O)CC2(CC(=O)O)CCCC2)c1 5.41%, O=C(Nc1cccc(-n2cnnn2)c1)c1cc2ccccc2o1 0.98%, CC(=O)Nc1cccc(-c2csc(NCc3ccco3)n2)c1 15.4%, CC(=O)Nc1ccc(-c2csc(NCc3ccccc3)n2)cc1 8.92%, N/C(=N\OC(=O)c1ccco1)c1cccc([N+](=O)[O-])c1 6.07%, CCn1cc(Cl)c(C(=O)Nc2nccs2)n1 1.45%, C=C(C)CSc1nnc(-c2ccc(OC)cc2)n1N 5.76%, CC(C)(C)c1cc(C(=O)N/N=C/c2ccccc2O)n(-c2ccccc2)n1 2.15%, O=C(O)c1ccc(C=NNC(=O)c2ccccc2NS(=O)(=O)c2cccs2)cc1 7.04%, O=C(N/N=C/c1cccc(C(F)(F)F)c1)c1ccc(O)cc1 6.36%, O=C(N/N=C/c1ccc(C(F)(F)F)cc1)c1ccc(O)cc1 8.28%, O=C(NN=Cc1ccc(F)cc1)c1ccccc1NS(=O)(=O)c1cccs1 5.29%, O=C(Nc1ccccc1C(=O)N/N=C/c1ccncc1)c1ccccc1 9.96%, O=C(Nc1ccccc1C(=O)N/N=C/c1ccco1)c1ccccc1 7.26%, CC(C)(C)c1cc(C(=O)N/N=C/c2ccc(F)cc2)n(-c2ccccc2)n1 6.73%, O=C(CSc1nnc(C2CC2)n1-c1ccccc1)NC1CCS(=O)(=O)C1 (stereo not drawn) -2.5%, CCOC(=O)c1cc(C)nn1-c1nc(Cl)cc(OC)n1 5.27%, COC(=O)c1ccccc1NC(=O)Oc1ccc(C(C)C)cc1 8.33%, Cc1ccc(NS(=O)(=O)c2ccc(-n3cccn3)cc2)nc1 4.91%, COc1ccc(S(=O)(=O)N2CCCCC2)cc1NC(=O)C1CSC2(C)CCC(=O)N12 (stereo not drawn) 5.04%
